# In PubChem BioAssay AID2810 (NMMLSC, 2010):
# Screen size: about 1,200 compounds; about 65 (5%) were called active.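 The calls were made as follows: active = at either tested dose, response and 90th-percentile vesicle-stain brightness of CD8 cells under set limits and under 9% cells vesicle-bound; inactive = the rest.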 Shown is part of a subset that was picked to be rich in actives.
# Test: modulators of CD8 T cell-vesicle binding, confirmation, cherry-picked primary hits, two concentrations (AID 2810);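 also: lower values mean blocking of vesicle binding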;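 as to percent response (vesicle binding): ratio of mean FL2 vesicle stain of CD8+ cells to that row's control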
# Settings: 2C CD8+ T cell-vesicle binding, flow cytometry; for double positive events: CD8+/vesicle+ events
# [1] = at 15.4 µM, stronger effect = lower value
SMILES,double positive events (at 7.7 µM),double positive events [1],percent response (vesicle binding) [1],"percent response (vesicle binding) (response, at 7.7 µM)"
Cc1sc2ncnc(NCC(C)(C)N3CCOCC3)c2c1C,6.4%,1.9%,49.2% (active),251%
COCCCN1CCc2[nH]c(=S)[nH]c(=O)c2C1,27.3%,2%,16.7% (active),272%
CCOc1ccc(-c2nc(N)ncc2-c2ccccc2)c(O)c1,4.3%,34.2%,276% (active),51.6%
O=C(Nn1cnc2ccccc2c1=O)C1CCCCC1,29.6%,14.2%,212% (inactive),255%
Cc1noc(C)c1COc1ccc(C(=O)NCc2cccs2)cc1,6.2%,22.1%,165% (inactive),120%
CC(=O)c1ccc(-c2csc(N3CCC(C(N)=O)CC3)n2)cc1,15.1%,4.6%,28.3% (active),132%
COc1ccc2nc(SCC(=O)Nc3ccc4c(c3)OCCO4)[nH]c2c1,10.5%,19.8%,168% (inactive),164%
COc1ccc(C2=CC(=O)C[C@H](c3ccc4c(c3)OCO4)C2)cn1,9.9%,4.4%,35.6% (active),132%
CCCCCC(=O)N[C@@H](c1ccccc1)[C@@H](O)C(=O)O[C@H]1C[C@@]2(O)[C@@H](OC(=O)c3ccccc3)C3[C@](C)(C(=O)[C@H](OC(C)=O)C(=C1C)C2(C)C)[C@@H](O)C[C@H]1OC[C@@]31OC(C)=O (stereo not given in full),16.4%,12%,252% (inactive),302%
CCCCNS(=O)(=O)c1ccc(OCC(=O)OC)cc1,14.8%,20%,106% (inactive),517%
Cc1ccc(S(=O)(=O)N2CCN(c3ncnc4ccccc34)CC2)cc1,6.7%,15.5%,103% (inactive),116%
COc1cc2ccccc2cc1C(=O)NC1CCCCC1,11.7%,19%,121% (inactive),368%
Cc1ccc(NC(=O)COC(=O)c2c(-c3ccccc3)noc2C)c(C)c1,5.6%,14.4%,137% (inactive),226%
CCOc1ccccc1NC(=O)C(OC(=O)c1ccccc1O)c1ccccc1 (stereo not given),6.9%,21.5%,190% (inactive),189%
O=C(CCc1ccccc1)N1CCN(CCO)CC1,35.8%,14.4%,151% (inactive),239%
CCC(=O)NC(NC(=S)Nc1c(C)n(C)n(-c2ccccc2)c1=O)C(Cl)(Cl)Cl (stereo not given),16.1%,13.9%,129% (inactive),201%
Cc1cc(C)c(/C=N/NC(N)=O)c(C)c1/C=N/NC(N)=O,38.1%,18.6%,240% (inactive),428%
CCCCn1c(N)c(N(CCOC)C(=O)c2c(CC)noc2C)c(=O)[nH]c1=O,8.2%,14.5%,132% (inactive),298%
O=C(NCCN1CCN(c2ccccc2)CC1)c1cccc(Br)c1,24.2%,13.3%,252% (inactive),278%
CCCCCCCCn1c2c(c(=N)c3c1CCC3)CCCC2,1.8%,5.8%,46.9% (active),54.6%
CCN1CCN(c2ccc(S(=O)(=O)N3CCCCC3)cc2NC(=O)c2cccc(C)c2[N+](=O)[O-])CC1,31.1%,37.1%,238% (inactive),406%
CCCc1cc(=O)[nH]c(SCC(=O)N2c3ccccc3CC2C)n1 (stereo not given),26.4%,4.8%,139% (inactive),285%

SMILES,double positive events (at 7.7 µM),double positive events [1],percent response (vesicle binding) [1],"percent response (vesicle binding) (response, at 7.7 µM)"
CN(C(=O)COC(=O)c1cccc(NS(=O)(=O)c2ccc(F)c(F)c2)c1)C1CCS(=O)(=O)C1 (stereo not given),21.6%,29.3%,264% (inactive),393%
Cc1nc2sc(C(c3ccccc3)N3CCN(c4ccccc4F)CC3)c(O)n2n1 (stereo not given),38.2%,4.2%,142% (inactive),239%
Cc1c(C(=O)N(C)Cc2ccccc2)oc2ccc(S(=O)(=O)N3CCCC3)cc12,25.6%,12.7%,191% (inactive),229%
Cc1cccc(C(=O)OCC(=O)Nc2c(C)n(C)n(-c3ccccc3)c2=O)c1,11%,26.9%,392% (inactive),320%
O=C1N=C(N2CCOCC2)S/C1=C\c1cccs1,8.6%,6.3%,248% (inactive),332%
O=C(Nc1nc(-c2ccccc2)cs1)c1ccc(N2CCOCC2)c([N+](=O)[O-])c1,8.4%,25.6%,552% (inactive),78.4%
O=C(c1ccccc1Cl)N1CCCC(c2nc3c(nnn3Cc3ccccc3)c(=O)[nH]2)C1 (stereo not given),9.2%,17.6%,132% (inactive),181%
CCCc1nnc(NC(=O)CCC(=O)N2CCC(Cc3ccccc3)CC2)s1,11.7%,25.7%,200% (inactive),291%
O=C(NCCC1=CCCCC1)C(=O)NCC(c1ccco1)N1CCN(c2ccccc2F)CC1 (stereo not given),36.4%,10.7%,201% (inactive),264%
Cc1ccc(CONC(=O)c2cccc([N+](=O)[O-])c2)cc1,27.4%,16.3%,328% (inactive),576%
O=C(c1ccc(Cn2c(=S)[nH]c3ccccc3c2=O)cc1)N1CCN(c2ccccn2)CC1,8.9%,7%,222% (inactive),465%
COc1cc2c(-c3cc(F)cc(F)c3)c(-c3ccsc3)oc(=O)c2cc1OC,37.8%,28.1%,275% (inactive),271%
O=C(Nc1nnc(C2=COCCO2)o1)C1CCCCC1,47.3%,23%,200% (inactive),280%
CCOC(=O)CSc1nnc(-c2ccc(Cl)cc2Cl)o1,16.3%,10.1%,118% (inactive),276%
Cc1cccc(NC(=O)C2CCN(S(=O)(=O)c3c(C)[nH]c(=O)[nH]c3=O)CC2)c1,9.4%,12.6%,434% (inactive),330%
CCSc1nnc(NC(=O)c2ccc(F)c(S(=O)(=O)N3CCOCC3)c2)s1,23.7%,34.2%,203% (inactive),209%
Cc1cccc(C(=O)OCC(=O)NN2C(=O)NC3(CCC(C)CC3)C2=O)c1O (stereo not given),19.9%,5.2%,35.3% (active),181%
Cc1c2cccn2cc[n+]1C,16.6%,4.4%,29.6% (active),159%
CC(C)c1ccc(NC(=O)NCc2cccnc2)cc1,12%,22.3%,281% (inactive),415%
COc1cc(OC)cc(C(=O)NC(C(=O)Nc2ccc3c(c2)CCC3)C(C)C)c1 (stereo not given),8.9%,21%,368% (inactive),147%
CCn1c(=O)cc(SCC(=O)N2CCN(c3ccccc3F)CC2)c2ccccc21,17%,19.6%,78.7% (inactive),247%
Cc1cc([N+](=O)[O-])nn1CC(=O)Nc1nccs1,35%,19.6%,221% (inactive),201%

SMILES,double positive events (at 7.7 µM),double positive events [1],percent response (vesicle binding) [1],"percent response (vesicle binding) (response, at 7.7 µM)"
COCCN1C(=O)C(=O)/C(=C(/O)c2cccc(OC)c2)C1c1ccc(C)o1 (stereo not given),12.5%,16.5%,205% (inactive),173%
CCc1c(O)cc2n(c1=O)-c1ccccc1C2(C)C,9.3%,17.9%,444% (inactive),485%
COc1cc(Cl)c(S(=O)(=O)n2cnc(C)c2)cc1Cl,9.6%,9.7%,141% (inactive),151%
CC(C)(C)C(=O)Nc1ccc2c(c1)OCCOCCOc1cc(NC(=O)C(C)(C)C)ccc1OCCOCCO2,22.2%,25.5%,251% (inactive),910%
CCc1ccc(OCc2cnc(Cl)s2)cc1,11.6%,16.5%,277% (inactive),421%
COc1ccc(-c2cc(CNS(=O)(=O)c3ccc(NC(C)=O)cc3)on2)cc1,23.7%,2.2%,18.8% (active),277%
Cc1ccc(S(=O)(=O)N2CCN(CCOc3c(Cl)cccc3Cl)CC2)cc1C,28.4%,18.9%,334% (inactive),140%
CCc1ccc(NC(=S)N(CCCN2CCOCC2)Cc2ccccn2)cc1,22.2%,40%,339% (inactive),168%
O=C(N/N=C/c1cccc(OC(=O)c2ccccc2Cl)c1)c1cccnc1,25.8%,10%,87% (inactive),350%
Cc1ccc(S(=O)(=O)c2c(N)n(NC(=O)c3ccccc3C)c3nc4ccccc4nc23)cc1,22.8%,1.1%,26.2% (active),248%
Cn1c(SCC(=O)Nc2ccc3cn[nH]c3c2)nnc1-c1cccs1,12.5%,17.2%,146% (inactive),160%
COc1ccc(Cl)cc1NC(=O)/C=C/C(=O)O,13.3%,24.2%,251% (inactive),192%
Cn1nc(-c2ccccc2)c(CSc2ccccc2Cl)c1Cl,14.2%,30.1%,241% (inactive),251%
CC(C)(C)NC(=O)COc1ccc(CNCc2cccnc2)cc1,31%,21.6%,446% (inactive),334%
Cc1ccc(-n2ncc3c(N4CCCC(C)C4)ncnc32)c(C)c1 (stereo not given),15.4%,13.3%,312% (inactive),283%
Cc1ccc(O)c(CCc2ccccc2)n1,15.8%,2.8%,113% (inactive),128%
COc1ccc(NC(=S)N2CCN(c3ncccn3)CC2)c(OC)c1,30.6%,14.7%,195% (inactive),246%
O=C(Nc1nc2ccccc2[nH]1)c1ccccc1[N+](=O)[O-],21%,27.8%,316% (inactive),383%
COc1ccc(CCCC(=O)NC(C)c2ccccc2)cc1 (stereo not given),12.2%,15.2%,93.8% (inactive),104%
CS(=O)(=O)NCc1ccccc1Br,31%,2.7%,34% (active),371%
Cc1ccc(S(=O)(=O)Nc2c3ccccc3nc(=O)n2-c2ccccc2)cc1,21.4%,7.9%,50.6% (active),180%
